An excerpt weighted towards active compounds, which were near 2.2% of everything screened.
GASC-1 inh = human JMJD2C demethylase inhibition | Q9H3R0 | GST-JMJD2C(1-420) H3K9me3 demethylation, DELFIA europium | inhibition, % at 2.35 µM | hit rate 0.069% among 330,000 | AID 2099;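 active = more than half of a compound's replicate wells show inhibition beyond 50%, single wells judged on their own value; inconclusive = some, but no more than half, of replicates pass 50% inhibition; inactive = no replicate passes 50% inhibition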;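 also: signal counts dimethyl H3K9 product captured on neutravidin plate; 0% = median of DMSO wells and 100% = 0.3 times that DMSO median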
PvdQ inh = P. aeruginosa PvdQ acylase inhibition; purified PvdQ acylase, fluorescence plate reader; inhibition, % at 10 µM; hit rate 0.063% among 340,000; in the data active = inhibition above about 30%, passing the limit was not always enough; inconclusive = no clear call, values can overlap the other calls;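 also: 0% = vehicle neutral wells and 100% = reference inhibitor wells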
PHOSPHO1 inh = inhibitors of human PHOSPHO1 phosphatase; inhibition, % at 13.3 µM; AID 1565; hit rate 1.1% among 290,000; recombinant PHOSPHO1, absorbance phosphatase assay; in the data active = inhibition above about 60%
Target sequence (Q8TCT1 whole entry, looked up): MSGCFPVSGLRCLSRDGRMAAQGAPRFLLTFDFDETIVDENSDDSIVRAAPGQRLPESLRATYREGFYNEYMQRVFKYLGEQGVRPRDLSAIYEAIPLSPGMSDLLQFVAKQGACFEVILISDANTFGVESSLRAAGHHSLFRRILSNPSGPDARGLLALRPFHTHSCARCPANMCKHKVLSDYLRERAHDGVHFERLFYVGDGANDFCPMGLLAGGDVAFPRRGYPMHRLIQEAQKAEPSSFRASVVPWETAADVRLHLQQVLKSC
p-CIP stab down = lowers stability of the mouse p/CIP coactivator protein; Q05BA5; F442A p/CIP-EGFP cells, EGFP fluorescence, 16 h; decrease of EGFP signal, % at 10 µM; hit rate 0.01% among 290,000;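 active = EGFP signal decrease of at least 30% at 10 µM or well 3 SD below plate mean, unless failing retest; inactive = the rest, including hits failing retest or dose response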
Mot1-301 SUMO = blocks SUMOylation pathway, rescuing yeast Mot1-301 growth; growth rescue, % at 18.8 µM; AID 2716; hit rate 1% among 320,000; S. cerevisiae Mot1-301 growth rescue, ATP luminescence, 38.5C; percent above DMSO median, 100 means doubled;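 active = every valid replicate shows activation above 250% relative to neutral control wells; inactive = the rest, any valid replicate at or below 250%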;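 also: OY570 slx delta 5 strain wells were the positive control but not used for scaling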
HDAC3 inh = human HDAC3 inhibition. O15379. recombinant HDAC3, fluorogenic peptide/trypsin coupled, fluorescence. inhibition, % at 8.3 µM. hit rate 0.15% among 320,000; in the data active = inhibition above about 26%, passing the limit was not always enough; inconclusive = no clear call, values can overlap the other calls
* hit, by the source's call; i = inactive; ? = inconclusive; · = no result shown; ! = a repeat was not active.

SMILES | GASC-1 inh | PvdQ inh | PHOSPHO1 inh | p-CIP stab down | Mot1-301 SUMO | HDAC3 inh
O=C(CN(Cc1ccccc1)S(=O)(=O)c1ccc(F)cc1)NCc1ccccn1 | -4 | 5 | 45 | -21 | 144 | -1
CC1(C)S[C@@H]2[C@H](NC(=O)COc3ccccc3)C(=O)N2C1C(=O)OCc1cc2ccccc2n1S(=O)(=O)c1ccccc1 (some centres undefined) | 1 | · | -2 | -8 | -3 | 10
COc1ccc(NC(=O)C2CCCN(C(=O)Nc3ccc(F)cc3)C2)cc1 (centres undefined) | -5 | -16 | -5 | 2 | 4 | 3
CCN1CCc2c(OCC(=O)Nc3ccc(C)cc3)cccc2C1=O | -3 | -7 | 62* | -8 | -21 | -3
CCC(c1nnc(SCC(=O)Nc2cc(C)on2)o1)N(C)C (centres undefined) | -4 | -7 | · | · | 2 | -6
Cn1c(CSCc2ccc(Cl)cc2)nnc1SCC(=O)Nc1nccs1 | 7 | 10 | -17 | -7 | 12 | 5
Cc1ncoc1C(=O)N1CCc2c([nH]c3ccccc23)C1c1ccccc1F (centres undefined) | 6 | -9 | 53 | -6 | -10 | -1
CCS(=O)(=O)N1Cc2ccccc2CC1C(=O)N(C)CC(=O)Nc1ccc(F)c(F)c1F (centres undefined) | 6 | 4 | · | · | i | 0
CCOC(=O)c1c2c(n(-c3ccc(OC)cc3)c1C)C(=O)C(=O)c1ccccc1-2 | · | -14 | · | · | · | ·
Cc1ccc(NS(=O)(=O)c2cc(C(=O)NCCCN(C)C)ccc2Cl)cc1Cl | · | -11 | · | · | · | ·
COc1cc(NC(=O)c2noc(C)c2[N+](=O)[O-])c(OC)cc1Cl | 14 | -14 | 64* | 3 | 18 | 2
N#Cc1ccccc1Cn1cc(C#N)c2ccccc21 | 1 | 26 | -7 | 0 | · | 4
N#Cc1cccc(NC(=O)Cc2ccccc2)c1 | -2 | -5 | 62* | 8 | -25 | -2
CN(c1ccc(C(=O)NCCCn2ccnc2)cc1)S(C)(=O)=O | 1 | -1 | 30 | -5 | 1 | 5
N#CC(c1ccc(Cl)nn1)c1c(F)cccc1Cl (centres undefined) | 0 | 66* | -5 | -75 | -5 | -2
C=C(Cl)COc1cc(C)cc2oc(=O)cc(CC)c12 | -36 | -28 | 12 | -8 | 329* | 2
CCC(=O)N1CCc2cc(Br)cc(S(=O)(=O)NCCN3CCCC3)c21 | 2 | -12 | 36 | 4 | -5 | 1
COc1ccc(/C=C/c2onc(C)c2S(=O)(=O)N2CCC(C(=O)N3CCC(C)CC3)CC2)cc1 | -3 | -3 | 0 | -20 | 28 | 2
Cc1ccc(NC(=O)/C=C/c2cccs2)c([N+](=O)[O-])c1 | 56* | -2 | 17 | 4 | -2 | 4
O=C(NCCS(=O)(=O)N1CCN(c2cccc(Cl)c2)CC1)c1ccc2c(c1)OCO2 | -10 | -9 | · | · | · | 0
COc1ccc(C(=O)n2cnnc2N)cc1 | -5 | -3 | -3 | 7 | 172 | 81*
Cc1c(NC(=O)COC(=O)c2cc3c4ccccc4n(C)c3s2)c(=O)n(-c2ccccc2)n1C | 13 | -17 | 62* | -9 | 188 | 1
O=C1NC2(CCCCCC2)N=C1c1ccc(Br)cc1 | -4 | 5 | 18 | 7 | 3 | ·
CC(C)n1c(=S)[nH]c2c1c(=O)[nH]c(=O)n2C | -14 | -7 | 62* | 1 | 17 | 17
O=S(=O)(c1cccc(S(=O)(=O)N2CCCC2)c1)N1CCCCC1 | 3 | -9 | 32 | -2 | -20 | -2
SMILES | GASC-1 inh | PvdQ inh | PHOSPHO1 inh | p-CIP stab down | Mot1-301 SUMO | HDAC3 inh
Cc1nc(NC(=O)c2ccccc2)sc1-c1csc(NCc2ccccc2)n1 | 4 | -10 | 17 | -5 | -18 | 1
O=C1C=C(c2ccc(Oc3ccccc3)cc2)C[C@@H](c2ccc(F)cc2)C1 | 4 | -1 | · | · | 1 | -2
O=C(CCc1cn2ccccc2n1)NC1CCCc2c1cnn2-c1ccccc1F (centres undefined) | 6 | -1 | 75* | -12 | 15 | 6
S=C(NCCc1ccccc1)N1CCN(C(=S)NCCc2ccccc2)CC1 | · | -17 | · | · | · | ·
CCN=C1SC(CC(=O)NC(C)c2ccccc2)C(=O)N1CC (centres undefined) | 30 | -2 | -13 | -2 | 71 | 0
Cc1ccc(Cl)c(OC(=O)C2CSC3(C)CCC(=O)N23)c1 (centres undefined) | -4 | -1 | · | · | · | 8
COc1cccc(CN2CCCC(CNC(=O)c3ccc(F)cc3)C2)c1OC (centres undefined) | -6 | -11 | 22 | -2 | -14 | 3
C[c-]1[c-](C)[c-](C)[c-](C)[c-]1C.[Fe].c1cc2nccc(N3CCCC3)[c-]2c1 (centres undefined) | 10 | -9 | 11 | -4 | 285 | 29*!
CCSc1nc2c(c(=O)[nH]c(=O)n2C)n1C/C=C(/C)Cl | · | 8 | -25 | -8 | 18 | -3
CO/C([O-])=N/c1c[n+](-c2ccc(Cl)cc2)no1 | 7 | 1 | 23 | 3 | 290* | 4
COc1ccc(OCC(=O)NC(=O)c2ccccc2OC)c([N+](=O)[O-])c1 | 3 | -12 | · | · | 14 | 5
N#Cc1nccnc1S(=O)(=O)c1cccs1 | 9 | · | -6 | -14 | 361* | -1
CCN(CC)CCNS(=O)(=O)c1ccc(OC)c(Br)c1 | 2 | -5 | 93* | 6 | -14 | -4
CS/C(N)=N/N=C/c1c(O)ccc2ccccc12 | 10 | -5 | 68* | 7 | -2 | ·
COc1ccccc1C(=O)O/N=C(\c1ccccc1)c1ccncc1 | 10 | 2 | 20 | -3 | 11 | -2
O=S1(=O)CCOC[C@H](c2ccccc2)N1Cc1ccccc1 | -5 | 2 | -13 | 8 | -18 | -2
Cc1cc(C)c(C)c(C(=O)CSc2nnc(C)c(=O)[nH]2)c1C | · | · | 89* | 1 | · | ·
Cc1ccc(-c2cc(-c3ccc(Cl)cc3)c(C#N)c(N)n2)o1 | -6 | -22 | 72* | 1 | 16 | -2
COc1ccccc1N1CCN(C(=O)CSc2ncccc2-c2nc3ccccc3[nH]2)CC1 | 5 | -8 | 98* | -4 | 52 | -17
FC(F)(F)c1cccc(NC(=S)NCc2ccccc2)c1 | 17 | -15 | 31 | -7 | 3 | 6
O=C(CCCN1CCN(c2ccccn2)CC1)c1ccc(F)cc1 | · | -3 | · | · | 351* | 11
O=C(Cc1ccc(Cl)cc1)N/N=C/c1ccncc1 | 5 | -16 | -1 | -14 | 3 | ?
CN(C)CC#CCCCCCCC#CCN(C)C | 10 | · | -8 | 6 | 996* | 1
Oc1[nH]c2ccc(Br)cc2c1N=NC(=S)N1CCOCC1 | -8 | 8 | 92* | -13 | 240 | ·
C=CCc1c(C)[nH]c(=S)c(C#N)c1C | 5 | -10 | 83* | -1 | -18 | 12
